Sampled rows, rich in hits. Any-hit rate of the full collection: about 11%.
IMPase Li inh – membrane-permeable IMPase blocker, potentiated with lithium; CHO-M1 cells, IP1 TR-FRET (IP-One), carbachol + lithium; Potency, µM (series often up to 59.4 µM), for inactives: at the top dose activity, negative = IMPase inhibition, usual class: inhibitors; actives 0.35% (n = 210,000);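 also: IP1 builds up when IMPase is blocked and the TR-FRET signal falls; potency is read from the fitted curve at half-maximal effect; plate controls were basal vehicle for no effect and high inhibitor control for full effect; nearly all actives have a fitted effect of over 50% in size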
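Steps: plate 2000 CHO-M1 cells per well and culture 16–30 h; add compound and lithium; incubate 30 min, 37C; add d2-IP1 tracer and Eu cryptate anti-IP1 antibody in lysis buffer; read after 10 min at room temperature.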
ALDH1A1 inh – blocks purified human ALDH1A1 activity | actives 7.3% (n = 220,000) | Purified ALDH1A1, NADH fluorescence, propionaldehyde substrate | AID 1030 | Potency, µM (highest dose often 75.3 µM), without a hit: at the top dose activity, negative = inhibition, most hits filed as inhibitors; active = well fitted inhibition curve with a large enough effect, not every such curve was filed as active; inconclusive = small, poorly fitted or top-dose-only effect, or another doubt; inactive = no such curve, though single readings can be large or run the other way;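 also: potency is read from the fitted curve at half-maximal effect; plate controls were no enzyme wells and a reference inhibitor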
Target sequence (P00352 whole entry, looked up): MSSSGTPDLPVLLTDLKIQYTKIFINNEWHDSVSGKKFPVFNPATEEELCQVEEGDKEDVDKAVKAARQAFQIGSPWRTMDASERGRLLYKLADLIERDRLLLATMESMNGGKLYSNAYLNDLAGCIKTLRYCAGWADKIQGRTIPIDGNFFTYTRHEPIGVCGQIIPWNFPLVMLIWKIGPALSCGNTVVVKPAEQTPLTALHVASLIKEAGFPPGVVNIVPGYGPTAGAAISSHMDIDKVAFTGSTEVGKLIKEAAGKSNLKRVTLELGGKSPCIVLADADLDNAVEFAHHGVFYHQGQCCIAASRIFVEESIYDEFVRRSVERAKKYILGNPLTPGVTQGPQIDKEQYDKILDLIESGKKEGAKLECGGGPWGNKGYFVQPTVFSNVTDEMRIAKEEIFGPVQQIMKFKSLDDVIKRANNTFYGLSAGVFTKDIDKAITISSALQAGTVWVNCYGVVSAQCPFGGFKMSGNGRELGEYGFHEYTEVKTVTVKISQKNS
PNC inhibitor – inhibitors of perinucleolar compartment assembly | activity change (PNC), negative = inhibition, % at 10 µM | actives 3.1% (n = 140,000) | AID 2417 | PC3M PTB-GFP, PNC prevalence imaging, 16 h; active compounds read low;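 active = readout at or below -70, meaning at least 70% loss of cells showing the perinucleolar compartment, a nuclear body marking cancer cells; inconclusive = readout between -30 and a set limit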;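 also: plate controls were DMSO wells for no effect and camptothecin positive control wells for full effect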
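Read-out is percentage of cells bearing a perinucleolar compartment, from automated 20x imaging of fixed, Hoechst-stained PC3M PTB-GFP cells. Cells were seeded 4 h, then exposed 16 h to compound (23 nl of library stock) in duplicate plates.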
IMPase cell inh – IMPase inhibition in cells; AID 901; CHO-M1 cells, IP1 accumulation, HTRF TR-FRET ratio; 120,000 tested, under 10 active; inhibition (IP1 accumulation), % at 46.1 µM; active = well fitted curve in the direction sought with a large enough effect in the signal ratio, not every such curve was filed as active; inconclusive = small, poorly fitted or top-dose-only effect, or a change in a side signal; inactive = no such curve, though single readings can be large or run the other way; the % refers to the signal ratio;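 also: cells stimulated with carbachol in lithium chloride buffer; plate controls were DMSO basal wells for no effect and reference inhibitor wells for full effect; higher means more IMPase inhibition seen as more IP1 and lower FRET ratio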
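CHO-M1 cells (CHO stably expressing M1 receptor), compound up to 46 uM final, stimulated with carbachol (50 uM as added) in buffer with 50mM LiCl, pH 7.4, 30 min at 37C. Cytosolic IP1 read by TR-FRET; AC50 from Hill fits.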
12-hLO inh – blocks human 12-lipoxygenase activity; purified 12-hLO, xylenol orange hydroperoxide absorbance; AID 1452; Potency, µM (top dose mostly 57.1 µM), for inactives: top-dose activity change, negative = inhibition, actives largely listed as inhibitors; actives 0.12% (n = 150,000); also: potency is read from the fitted curve at half-maximal effect; nearly all actives have a fitted effect of over 55% in size
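150 nM 12hLO, 25 mM Hepes pH 7.0 + 0.01% Triton X-100; cpd preinc 15 min RT; 40 uM arachidonic acid, 30 min RT; Fe-XO 30 min; A573/A405 ratio as read-out.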
HPGD block – inhibitors of human 15-hydroxyprostaglandin dehydrogenase (HPGD); Potency, µM, inactives show at the highest dose activity change, negative = inhibition, usual class: inhibitors; purified HPGD, NADH fluorescence kinetic, PGE2 substrate; actives 4.3% (n = 150,000); P15428; active = well fitted inhibition curve with a large enough effect, not every such curve was filed as active; inconclusive = small, poorly fitted or top-dose-only effect, or another doubt; inactive = no such curve, though single readings can be large or run the other way; also: potency is read from the fitted curve at half-maximal effect
Target sequence (P15428 whole entry, looked up): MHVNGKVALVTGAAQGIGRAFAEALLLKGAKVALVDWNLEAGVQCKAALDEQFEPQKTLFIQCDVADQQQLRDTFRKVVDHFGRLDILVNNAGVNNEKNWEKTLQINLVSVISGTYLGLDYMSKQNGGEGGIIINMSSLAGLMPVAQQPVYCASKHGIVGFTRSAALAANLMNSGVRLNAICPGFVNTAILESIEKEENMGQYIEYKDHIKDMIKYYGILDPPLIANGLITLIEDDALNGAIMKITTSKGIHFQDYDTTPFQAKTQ
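NADH formation kinetics: reaction with 30 uM PGE2 and 1 mM NAD+ (final), 20 nM enzyme, Tris-HCl pH 8 with Tween 20, after 15 min compound preincubation at room temperature. Fluorescence change, last versus first of five reads.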
* = called active by the depositor; ? = inconclusive; . = no result given; [ ] = remark or other dose. Unless noted, calls follow the shape of the dose curve; as a rule, active = well fitted curve in the direction sought with a large enough effect; inconclusive = small, poorly fitted or top-dose-only effect, or another doubt; inactive = no such curve, though single readings can be large; an effect the other way counts as inactive or inconclusive. Unless noted, % is scaled to controls: 0 for no effect and ±100 for the full control effect.

SMILES	IMPase Li inh	ALDH1A1 inh	PNC inhibitor	IMPase cell inh	12-hLO inh	HPGD block
COc1ccc(NC(=O)CSc2nnc(Cc3cccn3C)n2-c2ccc(F)cc2)cc1OC	27%[38.3 µM]	25µM*	-10	1	-7%	-16%
O=C(NCCc1c[nH]c2ccc(Cl)cc12)c1cccnc1	33%[38.3 µM]	11%	?	-1	-3%	16µM*
CCCOC(=O)c1c(NC(=O)CCCn2nc([N+](=O)[O-])c(Cl)c2C)sc(C(=O)OC)c1C	11%	-2%	20	11	0%	-7%
CC(C)Nc1ncnc2ccc(Br)cc12	-10%	-16%	26	.	-5%	-10%
CC1Cc2ccccc2N1C(=S)Nc1ccc(S(N)(=O)=O)cc1 (stereo unspecified)	6%	-5%	?	.	-2%	-4%
O=C(O)NCC1CCCCC1 (tested in a mixture with another compound)	12%	-8%[13.5 µM]	.	.	2%[11.4 µM]	-11%
Cc1ccc2c(c1)cc(CN(Cc1ccc3c(c1)OCO3)C(=O)c1cnccn1)c1nnnn12	-2%[38.3 µM]	?	30	-5	-4%	-7%
CC1(C)N(OCc2ccccc2)C(=O)C(=O)N(OCc2ccccc2)C1(C)C	20%[38.3 µM]	10%	2	0	0%	-4%
CCc1ccc(-c2nc(SCC(=O)NCCOC)c(-c3ccc(C)cc3)[nH]2)cc1	.	.	.	1	.	.
O=C(c1ccc(N2CCCCC2)c([N+](=O)[O-])c1)N1CCOCC1	-2%[38.3 µM]	1%	87	4	4%	-15%
CCOC(=O)NCC(C)(C)CNC(=O)OCC	-8%[38.3 µM]	3%	-117*	-7	-1%	-6%
COc1ccc(/C=C/C(=O)NC(=S)Nc2ccc(S(=O)(=O)Nc3cc(OC)ncn3)cc2)cc1	15%	28µM*	.	.	.	.
Cc1sc(NC(=O)c2ccc(OCC(C)C)cc2)c(C(N)=O)c1-c1ccc(Cl)cc1Cl	-19%[38.3 µM]	?	-14	6	8%	?
Cc1ccc(C)n1NC(=O)c1cccs1	15%[38.3 µM]	10%	-117*	5	-3%	-12%
COc1cccc(-c2csc(N3CCN(C(=O)C4CCCCC4)CC3)n2)c1	29%[38.3 µM]	13µM*	30	10	-5%	-5%
Cc1c(C(=O)N2CCN(C)CC2)oc2c1C(=O)CC(C)(C)C2	10%[38.3 µM]	22µM*	-23	-4	-11%	-11%
Cc1cc(-c2nn3c(-c4ccccc4)nnc3s2)c2ccccc2n1	7%	8.9µM*	?	1	0%	14µM*
O=C(NC(=S)Nc1ccc2ncccc2c1)c1ccccc1	?	3.5µM*	.	.	.	.
CCNC(=S)Nc1cc(OCC)c(NC(=O)c2ccco2)cc1OCC	6%	?	?	-8	1%	-21%
O=C(c1cccc(F)c1)N1CCC2(CC1)CCN(C(c1ccccc1)c1ccccc1)CC2	16%	-9%	.	.	3%	-9%
O=[N+]([O-])c1ccc(/C=C/c2ccc3ccccc3n2)cc1	-11%	2%	.	.	.	.
CC1CCCCN1C(=O)c1cc(-c2ccc(Cl)c(Cl)c2)on1 (stereo unspecified)	12%[38.3 µM]	?	-8	6	-14%	4.5µM*
CC(=O)NC(Cc1cccc(F)c1)C(=O)NC1CCN(c2nnnn2-c2ccccc2)CC1 (stereo unspecified)	9%	1.4µM*	.	.	.	.
CC(=O)N1CCC2(CC1)CCN(c1cccc(-c3ccccc3)c1)CC2	5%	-11%	.	.	-12%	-17%
COC(=O)c1cccc(C23CC4(C2)[C@H](CN(CC2CCCCC2)[C@@H]4c2ccccc2)C3c2ccc(Cl)nc2)c1 (stereo partly specified)	1%	-9%	.	.	-12%	-10%
SMILES	IMPase Li inh	ALDH1A1 inh	PNC inhibitor	IMPase cell inh	12-hLO inh	HPGD block
Cc1noc(NS(=O)(=O)c2ccc(NC(=O)CSc3nc4c(cc3C#N)CCCC4)cc2)c1C	10%[38.3 µM]	28µM*	?	-3	-2%	28µM*
CN1C(=O)NC(c2ccc(O)cc2)C(C(=O)c2cccs2)C1(O)C(F)(F)F (stereo unspecified)	5%[38.3 µM]	7.9µM*	28	10	-19%	-5%
Cc1cc(C)c(C)c(OCC(=O)NCC2CCCO2)c1 (stereo unspecified)	4%	-2%	-90*	-15	5%	?
CCC1Oc2ccc(C)cc2N(CC(=O)N(Cc2cccnc2)Cc2ccc(C)o2)C1=O (stereo unspecified)	26%[38.3 µM]	3.2µM*	-11	3	-3%	28µM*
Cc1cccc(CN2CCN(c3nc4nonc4nc3NC3CC3)CC2=O)c1	2%	?	.	.	.	.
CCOC(=O)c1cnc(SC2CCc3ccccc3C2=O)nc1N (stereo unspecified)	16%[38.3 µM]	32µM*	-23	-8	-6%	28µM*
COC(=O)c1ccc2nc(C)c(C)nc2c1	13%[38.3 µM]	6%	-19	1	-4%	-9%
COc1cccc(C(=O)NCc2ccc3c(c2)cc(C)n3C)c1	-7%	?	.	.	.	.
CCC(CC)c1nnc(NC(=O)c2cc([N+](=O)[O-])ccc2N2CCCCC2)s1	7%	7.9µM*	28	.	1%	-20%
N=C1S/C(=C\c2ccc(-c3ccccc3C(=O)O)o2)C(=O)N1c1ccc2c(c1)OCO2	6%	11µM*	.	.	.	.
CC(C)CNc1nnnc2c1sc1nc(N3CCOCC3)c3c(c12)CC(C)(C)SC3	12%[38.3 µM]	?	12	6	-6%	-21%
CCOC(=O)c1ccc(N2C(=O)CC(N3CCN(C(=O)c4ccco4)CC3)C2=O)cc1 (stereo unspecified)	-3%[38.3 µM]	?	-15	-5	-4%	1%
Cc1nn(-c2ccccc2)c(Cl)c1/C=N/Nc1ccc(S(=O)(=O)Nc2ccccc2C(=O)O)cc1[N+](=O)[O-]	10%[38.3 µM]	?	27	-1	?	16µM*
CC1CN(S(=O)(=O)c2ccc(Cl)c(C(F)(F)F)c2)CC(C)O1 (stereo unspecified)	10µM*	-2%	7	5	2%	-6%
O=[N+]([O-])c1cccc(/C=N\NC2=CS(=O)(=O)C=C2)c1	2%	-2%[13.5 µM]	.	.	2%[11.4 µM]	-9%
CC(=O)[C@@H]1[C@@H](C(=O)c2ccc(C)cc2)[C@]2(C(=O)Nc3ccccc32)[C@H]2C=Cc3cc(F)ccc3N12	1%	?	28	.	-4%	-3%
O=C(Nc1ccccc1)C1CC=CCC1C(=O)OCC1CCCO1 (stereo unspecified)	6%[38.3 µM]	-6%	51	7	-18%	-2%
COc1ccc(Cn2c(=S)[nH]c3ccccc32)cc1	8%	-4%	.	.	.	.
Cc1ccc(C(=O)n2ncn(C)c2=S)cc1	-1%	6.3µM*	.	.	.	.
C[C@]1(c2ccccc2)O[C@@H]2C[C@@H]3[C@@H]4CCC5=CC(=O)C=C[C@@]5(C)[C@]4(F)[C@H](O)C[C@]3(C)[C@@]2(C(=O)CO)O1	-7%	12%[13.5 µM]	.	.	1%[11.4 µM]	-3%
Cc1n[nH]c(=O)[nH]c1=O	0%	11%[20.9 µM]	.	-1[20.6 µM]	2%[25.6 µM]	-5%
O=C(CCc1ccccc1)NC(NC(=S)Nc1ccc(Br)cc1)C(Cl)(Cl)Cl (stereo unspecified)	13%[38.3 µM]	-9%	?	5	-9%	-12%
CCCCc1ccc(NC(=O)COCC)cc1	13%[38.3 µM]	14µM*	-24	5	4%	10µM*
Cc1c(NC(=O)CSC2=C(C#N)C(c3ccccc3F)CC(=O)N2)c(=O)n(-c2ccccc2)n1C (stereo unspecified)	17%[38.3 µM]	-11%	25	6	-1%	-7%
COCC(=O)N1CCC2(CC1)CN(Cc1ccccc1OC)C2	2%	-1%	.	.	0%	-11%
